Many of the other results were omitted from the sample, so the strongest signals are more common in it than they were.
Columns and labels:
Experiment in all cases: glycan array binding signal (z-score within array); higher = stronger binding
Details in all cases: glycan notation: IUPAC condensed, linker removed
[1] = biological target: Fuc(a1-2)Gal(b1-4)Fuc(a1-3)]GlcNAc(b1-2)Man(a1-3)[Fuc(a1-2)Gal(b1-4)[Fuc(a1-3)]GlcNAc(b1-2)Man(a1-6)]Man(b1-4)GlcNAc(b1-4)GlcNAc
In short: (§1)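 The binding signal is a Z-score computed within each array. Data were drawn from 3228 arrays in the Consortium for Functional Glycomics database, restricted to those with a known protein sequence. Scores were averaged over arrays of the same protein sequence at different concentrations or buffers, and over linkers, and negative values can be taken as non-binding.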

Fuc(a1-2)Gal(b1-4)GlcNAc = biological target: Fuc(a1-2)Gal(b1-4)GlcNAc
In short: as §1

[2] = biological target: Fuc(a1-2)Gal(b1-4)[Fuc(a1-3)]GlcNAc(b1-2)[Fuc(a1-2)Gal(b1-4)[Fuc(a1-3)]GlcNAc(b1-4)]Man(a1-3)[Fuc(a1-2)Gal(b1-4)[Fuc(a1-3)]GlcNAc(b1-2)Man(a1-6)]Man(b1-4)GlcNAc(b1-4)GlcNAc
In short: as §1

Fuc(a1-2)Gal6S(b1-4)Glc = biological target: Fuc(a1-2)Gal6S(b1-4)Glc
In short: as §1

[3] = biological target: Fuc(a1-2)[GalNAc(a1-3)]Gal(b1-3)GlcNAc(b1-3)GalNAc
In short: as §1

[4] = biological target: Fuc(a1-2)[GalNAc(b1-3)]Gal
In short: as §1

[5] = biological target: Fuc(a1-3)[Gal(b1-4)]GlcNAc(b1-6)GalNAc
In short: as §1

Fuc(a1-4)GlcNAc = biological target: Fuc(a1-4)GlcNAc
In short: as §1

Gal(a1-2)Gal = biological target: Gal(a1-2)Gal
In short: as §1

Gal(a1-3)Gal = biological target: Gal(a1-3)Gal
In short: as §1

Gal(a1-3)Gal(b1-3)GlcNAc = biological target: Gal(a1-3)Gal(b1-3)GlcNAc
In short: as §1

[6] = biological target: Gal(a1-3)Gal(b1-3)GlcNAc(b1-2)Man
In short: as §1

[7] = biological target: Gal(a1-3)Gal(b1-4)GlcNAc(b1-2)Man
In short: as §1

[8] = biological target: Gal(a1-4)Gal(b1-4)GlcNAc(b1-3)Gal(b1-4)Glc
In short: as §1

Gal(b1-3)GalNAc(b1-3)Gal = biological target: Gal(b1-3)GalNAc(b1-3)Gal
In short: as §1

[9] = biological target: Gal(b1-3)GalNAc(b1-4)Gal(b1-4)Glc
In short: as §1

[10] = biological target: Gal(b1-3)GlcNAc(b1-3)Gal(b1-4)GlcNAc
In short: as §1

[11] = biological target: Gal(b1-4)GlcNAc(b1-2)Man(a1-3)[Gal(b1-4)GlcNAc(b1-2)Man(a1-6)][GlcNAc(b1-4)]Man(b1-4)GlcNAc(b1-4)[Fuc(a1-6)]GlcNAc
In short: as §1

[12] = biological target: Gal(b1-4)GlcNAc(b1-2)Man(a1-3)[Man(a1-6)]Man(b1-4)GlcNAc(b1-4)GlcNAc
In short: as §1

[13] = biological target: Gal(b1-4)GlcNAc(b1-3)Gal(b1-4)GlcNAc(b1-2)[Gal(b1-4)GlcNAc(b1-3)Gal(b1-4)GlcNAc(b1-6)]Man(a1-6)[Gal(b1-4)GlcNAc(b1-3)Gal(b1-4)GlcNAc(b1-2)Man(a1-3)]Man(b1-4)GlcNAc(b1-4)GlcNAc
In short: as §1

[14] = biological target: Gal(b1-4)GlcNAc(b1-3)Gal(b1-4)GlcNAc(b1-3)GalNAc
In short: as §1

Gal3S(b1-4)Glc = biological target: Gal3S(b1-4)Glc
In short: as §1

Gal6S(b1-4)Glc = biological target: Gal6S(b1-4)Glc
In short: as §1

GalNAc(b1-3)Gal = biological target: GalNAc(b1-3)Gal
In short: as §1

[15] = biological target: GalNAc(b1-3)Gal(a1-6)Gal(b1-4)Glc
In short: as §1

[16] = biological target: GalNAc3S(b1-4)[Fuc(a1-3)]GlcNAc
In short: as §1

Glc(b1-6)Glc = biological target: Glc(b1-6)Glc
In short: as §1

[17] = biological target: GlcA3S(b1-3)Gal(b1-4)GlcNAc(b1-3)Gal(b1-4)Glc
In short: as §1

[18] = biological target: GlcNAc(b1-2)[GlcNAc(b1-4)]Man(a1-3)[GlcNAc(b1-4)][GlcNAc(b1-2)Man(a1-6)]Man(b1-4)GlcNAc(b1-4)GlcNAc
In short: as §1

[19] = biological target: GlcNAc(b1-2)[GlcNAc(b1-6)]Man(a1-6)[GlcNAc(b1-4)][GlcNAc(b1-2)Man(a1-3)]Man(b1-4)GlcNAc(b1-4)GlcNAc
In short: as §1

B1: CD34 (Homo sapiens), P28906 (protein)
chain: MGSSHHHHHHSSGLVPRGSHMSTSLATSPTKPYTSSSPILSDIKAEIKCSGIREVKLTQGICLEQNKTSSCAEFKKDRGEGLARVLCGEEQADADAGAQVCSLLLAQSEVRPQCLLLVLANRTEISSKLQLMKKHQSDLKKLGILDFTEQDVASHQSYSQKT
- glycan array binding signal (z-score) [1]: 1.89
- glycan array binding signal (z-score) (Fuc(a1-2)Gal(b1-4)GlcNAc): 0.713
- glycan array binding signal (z-score) [2]: 1.72
- glycan array binding signal (z-score) (Fuc(a1-2)Gal6S(b1-4)Glc): 0.088
- glycan array binding signal (z-score) [3]: 1.77
- glycan array binding signal (z-score) [4]: -0.335
- glycan array binding signal (z-score) [5]: -0.245
- glycan array binding signal (z-score) (Fuc(a1-4)GlcNAc): 0.624
- glycan array binding signal (z-score) (Gal(a1-2)Gal): -0.315
- glycan array binding signal (z-score) (Gal(a1-3)Gal): 0.754
- glycan array binding signal (z-score) (Gal(a1-3)Gal(b1-3)GlcNAc): 0.398
- glycan array binding signal (z-score) [6]: 0.084
- glycan array binding signal (z-score) [7]: -1.01
- glycan array binding signal (z-score) [8]: -0.647
- glycan array binding signal (z-score) (Gal(b1-3)GalNAc(b1-3)Gal): -0.13
- glycan array binding signal (z-score) [9]: 0.08
- glycan array binding signal (z-score) [10]: -0.549
- glycan array binding signal (z-score) [11]: -0.754
- glycan array binding signal (z-score) [12]: -0.73
- glycan array binding signal (z-score) [13]: 2.58
- glycan array binding signal (z-score) [14]: 1.97
- glycan array binding signal (z-score) (Gal3S(b1-4)Glc): 1.83
- glycan array binding signal (z-score) (Gal6S(b1-4)Glc): -0.308
- glycan array binding signal (z-score) (GalNAc(b1-3)Gal): 1.82
- glycan array binding signal (z-score) [15]: -1.07
- glycan array binding signal (z-score) [16]: 0.211
- glycan array binding signal (z-score) (Glc(b1-6)Glc): -1.19
- glycan array binding signal (z-score) [17]: -0.551
- glycan array binding signal (z-score) [18]: -0.524
- glycan array binding signal (z-score) [19]: -0.731

Source: the supplement of paper PMC8728848
